Unmarked numbers belong to inactive results.
Legend:
Conditions in all cases: 60 µM; 5 days; temperature: 20 °C
Meloidogyne hapla J2 = assay: proportion of mobile M. hapla J2 relative to DMSO control (fraction of DMSO control); higher = more viable, less nematicidal, active = 0.7 or less
In short: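 Sealed 96-well plates, each well holding around 25 M. hapla J2 in distilled water with compound pinned to 60 µM final (0.6% v/v DMSO), were shaken at 200 rpm for 5 days at 20 °C. Then 2 µL of 1 M NaOH was added to each well. Microscope-scored mobility was normalised to the mean of DMSO-only wells from the same plate. Eight such wells were on each plate, and the two biological replicates were averaged.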

[1] = system: Caenorhabditis elegans dauer (daf-2(e1370)); assay: proportion of mobile C. elegans dauer larvae relative to DMSO control (fraction of DMSO control); higher = more viable, less nematicidal, active = 0.63 or less; extreme values may be limits of the assay
In short: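 Compound was added by pinning to 60 µM final, giving 0.6% v/v DMSO, in 96-well plates containing about 20 C. elegans dauers per well in liquid NGM. These dauers came from synchronized larvae held on MYOB plates with E. coli OP50 for 48 h at 25 °C. Plates were sealed and shaken at 200 rpm at 20 °C for 5 days. Under a dissection microscope, the proportion of mobile worms was scored relative to DMSO wells, and two biological replicates were averaged.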

Ditylenchus dipsaci = assay: proportion of mobile D. dipsaci (mixed stage) relative to DMSO control (fraction of DMSO control); higher = more viable, less nematicidal, active = 0.86 or less; extreme values may be limits of the assay
In short: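 Mobility, expressed relative to DMSO controls, is the mean of two biological replicates. The test organisms were D. dipsaci grown on pea plants in Gamborg B-5 agar and extracted into water by filter funnel, with about 20 added per well of a 96-well plate in distilled water. Compound was pinned to 60 µM final (0.6% v/v DMSO), plates were sealed and shaken at 200 rpm for 5 days at 20 °C, and mobile worms were scored under a microscope once 2 µL 1 M NaOH had been added.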

| Structure (SMILES) | proportion of mobile M. hapla J2 (Meloidogyne hapla J2) | proportion of mobile C. elegans dauer larvae [1] | proportion of mobile D. dipsaci (Ditylenchus dipsaci) |
| --- | --- | --- | --- |
| CC(C)C(=O)Nc1ccccc1-c1nc(-c2ccncc2)no1 | 0.987 | 1 | 1 |
| O=C(Nc1ccccc1-c1nc(-c2cccnc2)no1)c1cccs1 | 1.02 | 1 | 1 |
| COc1ccc(-c2noc(-c3cccc(Br)c3)n2)cc1 | 0.987 | 1 | 1 |
| Cc1ccc(OCc2nc(-c3cccnc3)no2)cc1C | 1.02 | 1 | 1 |
| Cc1ccc(NC(=O)CSc2nnc(-c3ccccc3)o2)cc1C | 0.983 | 1 | 1 |
| Cc1ccc(CSc2nnc(-c3ccncc3)o2)cc1 | 0.951 | 1 | 0.75 (active) |
| Fc1ccccc1OCc1nc(-c2ccc(Cl)cc2)no1 | 1 | 1 | 1 |
| COc1ccc(Cl)cc1-c1noc(-c2ccccc2C)n1 | 0.93 | 1 | 1 |
| CCOc1ccccc1-c1nnc(SCC(=O)c2ccccc2)o1 | 1.01 | 1 | 1 |
| Cc1cccc(-c2noc(-c3ccccc3F)n2)c1 | 0.874 | 1 | 1 |
| COc1ccc(-c2noc(CSc3ccc(C)cc3)n2)cc1 | 1.03 | 1 | 1 |
| Cc1cccc(OCc2nc(-c3ccccc3)no2)c1 | 1.04 | 1 | 1 |
| Cc1ccc(-c2noc(-c3ccc(-n4nncc4C)cc3)n2)cc1 | 0.978 | 1 | 1 |
| CCCCC(=O)Nc1ccccc1-c1nc(-c2cccnc2)no1 | 1.01 | 1 | 1 |
| COc1ccc(-c2noc(-c3cccc(Cl)c3)n2)cc1 | 0.819 | 1 | 1 |
| C=CCSc1nnc(-c2ccc(Br)cc2)o1 | 0.591 (active) | 1 | 0.85 (active) |
| O=C(CSc1nnc(-c2ccccc2)o1)Nc1ccc(F)cc1F | 1.03 | 1 | 1 |
| Clc1cc(Br)ccc1OCc1nc(-c2ccncc2)no1 | 0.953 | 0.929 | 1 |

| Structure (SMILES) | proportion of mobile M. hapla J2 (Meloidogyne hapla J2) | proportion of mobile C. elegans dauer larvae [1] | proportion of mobile D. dipsaci (Ditylenchus dipsaci) |
| --- | --- | --- | --- |
| O=C(c1ccccc1-c1nc(-c2ccccc2Cl)no1)N1CCCC1 | 0.947 | 1 | 1 |
| Cc1cc(NC(=O)CSc2nnc(-c3ccccc3Cl)o2)no1 | 0.915 | 1 | 1 |
| COc1ccc(-c2nnc(SCc3ccccc3C)o2)cc1 | 0.942 | 1 | 1 |
| COc1ccc(Cl)cc1-c1noc(COc2ccccc2)n1 | 0.953 |  | 1 |
| O=C(CSc1nnc(-c2ccccc2)o1)Nc1ccccc1C(F)(F)F | 0.918 |  | 1 |
| Clc1ccc(OCc2nc(-c3ccccc3)no2)c(Br)c1 | 1.02 |  | 1 |
| Cc1cccc(-c2nnc(SCC(=O)NC(C)c3ccccc3)o2)c1 (stereo not given) | 0.89 |  | 1 |
| C=C(C)COc1ccc(-c2nc(-c3cccnc3)no2)cc1 | 0.919 | 1 | 1 |
| Brc1cccc(-c2nc(-c3cccnc3)no2)c1 | 1.01 |  | 1 |
| COc1ccc(-c2noc(-c3cccc(F)c3)n2)cc1 | 1 |  | 1 |
| CCOc1ccccc1-c1nnc(SCC(=O)NC(C)CC)o1 (stereo not given) | 0.951 |  | 1 |
| Cc1cnnn1-c1ccc(-c2nc(-c3ccc(Cl)cc3)no2)cc1 | 0.963 |  | 1 |
| CCOc1nc(-c2ccc(C)cc2)ccc1-c1noc(-c2ccncc2)n1 | 0.901 |  | 1 |
| Cc1ccccc1OCc1nc(-c2cccc(NC(=O)c3ccco3)c2)no1 | 1.03 |  | 1 |
| CCOc1ccccc1-c1nnc(SCC(=O)Nc2nccs2)o1 | 0.739 |  | 1 |
| O=C(CSc1nnc(-c2ccco2)o1)Nc1ccc(Br)cc1 | 1.05 |  | 1 |
| Cc1ccccc1-c1nc(-c2cccc(NC(=O)c3cccs3)c2)no1 | 0.959 | 1 | 1 |
| COc1ccccc1-c1nnc(SCC(=O)OCc2ccccc2)o1 | 0.978 |  | 1 |
